The values below come from PubChem BioAssay (Tox21).

Values without a mark were called inactive. Results filed as inconclusive are left out. Activity calls are given as the source filed them. Calls follow the shape of the full dose curve. Residues, ends and D or L forms follow the SMILES beside them.

The target of assay [1] is Acetylcholinesterase (Homo sapiens) (UniProt P22303). The experiment in a line: Acetylcholinesterase (AChE) small molecule antagonists: enzyme-based qHTS assay (AID 1347397). Also: nearly all actives have a fitted effect of over 55% in size. Also: potency is read from the fitted curve at half-maximal effect. The conditions noted are these: Potency: AChE enzyme activity inhibition; outcome: AChE enzyme activity inhibition. In short, it runs like this: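 In this quantitative HTS, compounds from the Tox21 10K collection were preincubated 30 min at ambient temperature with recombinant human AChE dispensed at 50 mU/mL. Hydrolysis of acetylthiocholine was then followed for 10 min by DTNB colour development.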

Assay [2] shares this target. Briefly: Acetylcholinesterase (AChE) small molecule antagonists: fluorescence cell-based qHTS assay (AID 1347398). Also: nearly all actives have a fitted effect of over 50% in size. Also: potency is read from the fitted curve at half-maximal effect. The conditions noted are these: Potency: AChE activity; outcome: AChE activity. An outline of the steps: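 Cells (SH-SY5Y) attached overnight, were dosed with compound or DMSO vehicle for 30 min at 37 C, and then incubated 40 min at room temperature with acetylthiocholine and Thiolite Green; green fluorescence indexed AChE activity.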
In general terms: qHTS replaces the single test concentration by a dilution series.

For assay [3] the target is unchanged. The experiment in a line: Acetylcholinesterase (AChE) small molecule antagonists: enzyme-based qHTS assay with human liver microsomes (AID 1347399). Also: nearly all actives have a fitted effect of over 60% in size. The conditions noted are these: Potency: qHTS inhibition; outcome: qHTS inhibition. In short, it runs like this: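 Recombinant human AChE (50 mU/mL in the enzyme mix) and human liver microsomes (0.25 mg/mL final) were preincubated with compound and NADPH (0.25 mg/mL final) for 30 min at 37 C. Acetylthiocholine/DTNB was then added; thiocholine was read colorimetrically after 10 min at room temperature.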
% is scaled to controls: 0 for no effect and ±100 for the full control effect.

Chain of Acetylcholinesterase (Homo sapiens) (P22303 whole entry, looked up): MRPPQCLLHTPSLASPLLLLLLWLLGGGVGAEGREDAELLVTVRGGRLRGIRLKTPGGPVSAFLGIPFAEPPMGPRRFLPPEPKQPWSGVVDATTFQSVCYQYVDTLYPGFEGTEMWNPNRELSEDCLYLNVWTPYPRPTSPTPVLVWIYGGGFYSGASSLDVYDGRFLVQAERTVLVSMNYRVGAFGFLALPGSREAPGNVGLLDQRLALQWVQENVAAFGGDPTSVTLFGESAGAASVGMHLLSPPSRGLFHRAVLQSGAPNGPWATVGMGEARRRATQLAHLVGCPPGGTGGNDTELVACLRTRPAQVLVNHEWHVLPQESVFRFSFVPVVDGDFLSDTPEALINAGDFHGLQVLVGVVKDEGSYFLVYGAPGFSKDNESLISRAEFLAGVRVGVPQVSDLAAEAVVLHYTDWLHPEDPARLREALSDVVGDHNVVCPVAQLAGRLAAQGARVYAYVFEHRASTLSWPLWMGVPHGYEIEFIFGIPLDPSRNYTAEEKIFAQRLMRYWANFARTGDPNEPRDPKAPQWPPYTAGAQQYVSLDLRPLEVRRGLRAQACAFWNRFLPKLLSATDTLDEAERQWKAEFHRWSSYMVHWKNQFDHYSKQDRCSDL

Turning to `CCO[Si](CCCSSSSCCC[Si](OCC)(OCC)OCC)(OCC)OCC`, the Potency result in assay [1], in assay [2] and in assay [3] was “inactive” in each case.
For the molecule `C=C1C[C@@]23CC[C@H]4[C@@](C)(CCC[C@@]4(C)C(=O)O[C@@H]4O[C@H](CO)[C@@H](O)[C@H](O)[C@H]4O)[C@@H]2CC[C@]1(O[C@@H]1O[C@H](CO)[C@@H](O)[C@H](O[C@@H]2O[C@H](CO)[C@@H](O)[C@H](O)[C@H]2O)[C@H]1O[C@@H]1O[C@H](CO)[C@@H](O)[C@H](O)[C@H]1O)C3`, the Potency result in assay [1], in assay [2] and in assay [3] was “inactive” each time.
For `O=C(O)CO`, the Potency result in assay [1], in assay [2] and in assay [3] was “inactive” each time.
For the molecule `CCCCCCCCCCCC(=O)NCCCN(C)C`, the Potency result in assay [1] and in assay [3] was “inactive” in each case. For the same molecule, in assay [2], the Potency is 31.7 µM (active).
For `[O-][n+]1cccc(/C(Cl)=N/OC[C@@H](O)CN2CCCCC2)c1`, the Potency entry in assay [1], in assay [2] and in assay [3] was “inactive” throughout.
As for `S=c1[nH]c2ccccc2s1`, the Potency entry in assay [1], in assay [2] and in assay [3] was “inactive” throughout.
Regarding `N=C(N)c1ccc(OCCCOc2ccc(C(=N)N)cc2)cc1`, the Potency result in assay [1], in assay [2] and in assay [3] was “inactive” each time.
Take `COC(/C=C(\C)CCC=C(C)C)OC`: the Potency result in assay [1], in assay [2] and in assay [3] was “inactive” throughout.
For `Cc1nc2n(c(=O)c1CCN1CCC(c3noc4cc(F)ccc34)CC1)CCC[C@H]2O`, the activity change, negative = inhibition was -5.56% [at 23.6 µM] in assay [1], -17.1% [at 23.8 µM] in assay [2] and -2.77% [at 23.6 µM] in assay [3].
Consider `Clc1nnc(Cl)c2ccccc12`, for which the Potency result in assay [1], in assay [2] and in assay [3] was “inactive” in each case.
On to `Nc1nc(N)c(-c2ccccc2)s1`, for which the Potency result in assay [1], in assay [2] and in assay [3] was “inactive” throughout.
In the case of `Nc1ccc(S(=O)(=O)Nc2ccccc2)cc1`, the Potency result in assay [1], in assay [2] and in assay [3] was “inactive” each time.
Turning to `CCCCCCCC[P+](CCCCCCCC)(CCCCCCCC)CCCCCCCC`, the Potency in assay [1] is 22.3 µM (active); in assay [2] it was 62.9 µM (active). For the same molecule, in assay [3], the Potency entry was “inactive”.
As to `CCCOC(=O)c1c(Cl)c(Cl)c(Cl)c(Cl)c1C(=O)OCCC`, the Potency result in assay [1], in assay [2] and in assay [3] was “inactive” throughout.
For the molecule `CC(C)OC(=O)c1ccccc1C(=O)OC(C)C`, the Potency entry in assay [1], in assay [2] and in assay [3] was “inactive” each time.
As for `N[C@H](C(=O)O)[C@@H](O)c1ccc(O)c(O)c1`, the Potency result in assay [1], in assay [2] and in assay [3] was “inactive” each time.
For the molecule `C=CCOCC(O)CO` (stereo not drawn), the Potency entry in assay [1], in assay [2] and in assay [3] was “inactive” each time.
Turning to `Cc1oncc1C(=O)Nc1ccc(C(F)(F)F)cc1`, the Potency result in assay [1], in assay [2] and in assay [3] was “inactive” each time.
On to `COC(=O)C1=C(C)NC(C)=C(C(=O)OCCN2CCN(C(c3ccccc3)c3ccccc3)CC2)C1c1cccc([N+](=O)[O-])c1` (stereo not drawn), for which the Potency result in assay [1], in assay [2] and in assay [3] was “inactive” each time.
As for `CCOC(=O)CC(C)C`, the Potency entry in assay [1], in assay [2] and in assay [3] was “inactive” throughout.
As for `COc1cc2nc(N3CCN(C(=O)c4ccco4)CC3)nc(N)c2cc1OC`, the activity change, negative = inhibition in assay [1] is -11.6% [at 23.6 µM]; in assay [2] it was -22.9% [at 23.8 µM]; in assay [3], -0.588% [at 23.6 µM].
In the case of `O=C(O)C(O)[C@H](O)[C@@H](O)[C@H](O)[C@H](O)CO` (stereo partly drawn), the Potency entry in assay [1], in assay [2] and in assay [3] was “inactive” each time.
In the case of `CCN1CCC[C@H]1CNC(=O)c1cc(S(N)(=O)=O)ccc1OC`, the Potency entry in assay [1], in assay [2] and in assay [3] was “inactive” each time.
In the case of `CCCCCCCCC1CCC(=O)O1` (stereo not drawn), the Potency result in assay [1], in assay [2] and in assay [3] was “inactive” each time.
Take `CN(C)CCOCCN(C)CCO`: the Potency entry in assay [1], in assay [2] and in assay [3] was “inactive” each time.
In the case of `CCCCCCCC[N+](CCCCCCCC)(CCCCCCCC)CCCCCCCC`, the Potency in assay [1] is 39.8 µM (active); in assay [2], 70.9 µM (active). For the same molecule, in assay [3], the Potency result is “inactive”.
Taken in the same sequence, the figures for `CCC(OCCCOC)OC(C)=O` (stereo not drawn) were “inactive”, “inactive” and “inactive”.
Taken in the same sequence, the figures for `CCCCCCC(=O)OCC` were “inactive”, “inactive” and “inactive”.
Taken in the same sequence, the figures for `CN(C)CCCO[C@@H]1[C@H]2OC(C)(C)O[C@H]2O[C@@H]1C(O)CO` (stereo partly drawn) were “inactive”, “inactive” and “inactive”.
With `S=C([S-])NCCNC(=S)[S-].[Mn+2]`, the Potency result in assay [1] and in assay [3] was “inactive” in each case. Besides, the Potency in assay [2] is 39.9 µM (active).
With `Cc1cn[nH]c1`, the Potency result in assay [1], in assay [2] and in assay [3] was “inactive” in each case.
Turning to `O=C(N[C@@H](c1ccccc1)[C@@H]1CCCCN1)c1cccc(C(F)(F)F)c1Cl`, the Potency entry in assay [1], in assay [2] and in assay [3] was “inactive” in each case.
For the molecule `Cc1cccc(O)c1N`, the Potency result in assay [1], in assay [2] and in assay [3] was “inactive” each time.
Take `CC(=O)N[C@@H](CO)C(=O)N[C@@H](CC(=O)O)C(=O)N[C@@H](CCCCN)C(=O)N1CCC[C@H]1C(=O)O` (Ac-SDKP-OH): the Potency entry in assay [1], in assay [2] and in assay [3] was “inactive” each time.
On to `CN1[C@@H]2CC[C@H]1CC(OC(=O)C(O)c1ccccc1)C2` (stereo partly drawn), for which the Potency entry in assay [1], in assay [2] and in assay [3] was “inactive” throughout.
Turning to `O=C1CCCC(=O)C1`, the Potency result in assay [1], in assay [2] and in assay [3] was “inactive” each time.
Regarding `CS(=O)(=O)c1ccc([C@@H](C[C@H]2CCC(=O)C2)C(=O)Nc2cnccn2)cc1Cl`, the Potency result in assay [1], in assay [2] and in assay [3] was “inactive” each time.
Regarding `COc1ccnc(CS(=O)c2nc3cc(OC(F)F)ccc3[nH]2)c1OC` (stereo not drawn), the Potency entry in assay [1], in assay [2] and in assay [3] was “inactive” throughout.
For `CCCCCC(=O)CC`, the Potency entry in assay [1], in assay [2] and in assay [3] was “inactive” throughout.
For the molecule `CCCCCCCCCCCCCCCCCC[N+](C)(C)Cc1ccccc1`, the results for the Potency in assay [1] and in assay [2] were 28.5 µM (active) and 71.7 µM (active), respectively. For the same molecule, in assay [3], the Potency result was “inactive”.
As for `Cn1cc(C(=O)[C@@H]2CCc3nc[nH]c3C2)c2ccccc21`, the Potency entry in assay [1], in assay [2] and in assay [3] was “inactive” throughout.
